{
  "source": "ChEMBL document CHEMBL3433997",
  "about": "“St. Jude Leishmania screening dataset” (2016)",
  "assay_type_in_all_cases": "functional",
  "key": {"[1]": {"target": "Solute carrier family 2, facilitated glucose transporter member 1 (Homo sapiens) (UniProt P11166)", "sequence (P11166 whole entry)": "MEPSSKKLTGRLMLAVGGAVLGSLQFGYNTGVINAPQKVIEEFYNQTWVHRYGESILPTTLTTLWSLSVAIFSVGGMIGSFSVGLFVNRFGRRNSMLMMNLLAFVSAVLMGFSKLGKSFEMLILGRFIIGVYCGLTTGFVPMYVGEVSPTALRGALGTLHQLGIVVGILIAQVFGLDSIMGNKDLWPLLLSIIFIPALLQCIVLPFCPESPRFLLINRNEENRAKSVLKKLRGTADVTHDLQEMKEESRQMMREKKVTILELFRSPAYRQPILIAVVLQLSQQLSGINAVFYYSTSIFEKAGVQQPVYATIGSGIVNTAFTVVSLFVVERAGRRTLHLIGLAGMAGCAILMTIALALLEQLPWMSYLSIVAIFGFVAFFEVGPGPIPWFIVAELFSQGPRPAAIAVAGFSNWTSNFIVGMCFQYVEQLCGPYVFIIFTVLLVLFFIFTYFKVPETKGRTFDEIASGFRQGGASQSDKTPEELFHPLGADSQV", "test": "ST_JUDE_LEISH: Cytotoxicity at 2uM final concentration against transgenic Leishmania Mexicana promastigotes LmGLUT1 that are glucose transport deficient and complemented with the human glucose transporter GLUT1. Activity is measured by DNA content using SYBR green in vitro"}, "[2]": {"target": "Hexose transporter 1 (Plasmodium falciparum) (UniProt O97467)", "test": "ST_JUDE_LEISH: Cytotoxicity at 2uM final concentration against transgenic Leishmania Mexicana promastigotes LmPfHT that are glucose transport deficient and complemented with the Plasmodium falciparum hexose transporter. Activity is measured by DNA content using SYBR green in vitro"}, "[3]": {"target": "Glucose transporter (Leishmania mexicana) (UniProt O61059)", "test": "ST_JUDE_LEISH: Cytotoxicity at 2uM final concentration against transgenic Leishmania Mexicana promastigotes LmGT2 that are glucose transport deficient and complemented with the L. Mexicana glucose transporter 2. Activity is measured by DNA content using SYBR green in vitro"}},
  "data": [
    {"molecule": "O=c1ccc2ccc(F)c3c2n1CC3CN1CCC(NCc2ccc(-c3cccc(Cl)c3)nc2)CC1", "note": "(centres undefined)", "values": [
      {"measurement": "inhibition", "setting": "[1]", "value": 26.2, "unit": "%"},
      {"measurement": "inhibition", "setting": "[2]", "value": 21.3, "unit": "%"},
      {"measurement": "inhibition", "setting": "[3]", "value": 14.9, "unit": "%"}
    ]},
    {"molecule": "COc1cc(C2CCN(CCCCNC(=O)c3ccc(NC(=O)c4ccc(Cl)c(Cl)c4)cc3)CC2)ccc1OC(C)C", "values": [
      {"measurement": "inhibition", "setting": "[1]", "value": 1.53, "unit": "%"},
      {"measurement": "inhibition", "setting": "[2]", "value": 4.29, "unit": "%"},
      {"measurement": "inhibition", "setting": "[3]", "value": 1.53, "unit": "%"}
    ]},
    {"molecule": "O=C(/C=C/c1ccc(Cl)c(Cl)c1)NCCCCCN1CCCC(C(=O)Nc2ccc(Cl)cc2)C1", "note": "(centres undefined)", "values": [
      {"measurement": "inhibition", "setting": "[1]", "value": 3.76, "unit": "%"},
      {"measurement": "inhibition", "setting": "[2]", "value": 5.09, "unit": "%"},
      {"measurement": "inhibition", "setting": "[3]", "value": 2.58, "unit": "%"}
    ]},
    {"molecule": "Cc1ccc(CCC(C)NCC(O)c2cccc(Cl)c2)cc1", "note": "(centres undefined)", "values": [
      {"measurement": "inhibition", "setting": "[1]", "value": 12.8, "unit": "%"},
      {"measurement": "inhibition", "setting": "[2]", "value": 13.1, "unit": "%"},
      {"measurement": "inhibition", "setting": "[3]", "value": 11.1, "unit": "%"}
    ]},
    {"molecule": "CC(=O)Nc1nc(C(=O)Nc2ccc(-c3cccc(-c4nc5cccc(C)c5[nH]4)c3)cc2)cs1", "values": [
      {"measurement": "inhibition", "setting": "[1]", "value": 8.57, "unit": "%"},
      {"measurement": "inhibition", "setting": "[2]", "value": 9.26, "unit": "%"},
      {"measurement": "inhibition", "setting": "[3]", "value": 5.38, "unit": "%"}
    ]},
    {"molecule": "O=C(NCC1CCN(Cc2ccsc2)C1)c1cc(-c2cccc(C(F)(F)F)c2)cs1", "note": "(centres undefined)", "values": [
      {"measurement": "inhibition", "setting": "[1]", "value": 1.96, "unit": "%"},
      {"measurement": "inhibition", "setting": "[2]", "value": 0.91, "unit": "%"},
      {"measurement": "inhibition", "setting": "[3]", "value": 3.66, "unit": "%"}
    ]},
    {"molecule": "Cn1cncc1C(=O)Nc1cccc(-c2ccc(-c3nc4ccccc4[nH]3)cc2)c1", "values": [
      {"measurement": "inhibition", "setting": "[1]", "value": -2.56, "unit": "%"},
      {"measurement": "inhibition", "setting": "[2]", "value": -2.33, "unit": "%"},
      {"measurement": "inhibition", "setting": "[3]", "value": -0.9, "unit": "%"}
    ]},
    {"molecule": "CCCC1N=C(N)N=C(N)N1c1cccc([N+](=O)[O-])c1", "note": "(centres undefined)", "values": [
      {"measurement": "inhibition", "setting": "[1]", "value": 1.33, "unit": "%"},
      {"measurement": "inhibition", "setting": "[2]", "value": -0.09, "unit": "%"},
      {"measurement": "inhibition", "setting": "[3]", "value": 0.75, "unit": "%"}
    ]},
    {"molecule": "NCCNc1ccc([N+](=O)[O-])cc1C(=O)Nc1cccc(Cl)c1", "values": [
      {"measurement": "inhibition", "setting": "[1]", "value": 2.71, "unit": "%"},
      {"measurement": "inhibition", "setting": "[2]", "value": 4.41, "unit": "%"},
      {"measurement": "inhibition", "setting": "[3]", "value": 2.22, "unit": "%"}
    ]},
    {"molecule": "CC1CN(c2ccc3occ(C(=O)Nc4ccc(-c5ccncc5)c(Cl)c4)c3c2)CC(C)N1C", "note": "(centres undefined)", "values": [
      {"measurement": "inhibition", "setting": "[1]", "value": 5.54, "unit": "%"},
      {"measurement": "inhibition", "setting": "[2]", "value": 3.33, "unit": "%"},
      {"measurement": "inhibition", "setting": "[3]", "value": 1.93, "unit": "%"}
    ]},
    {"molecule": "CCc1ccccc1N1CCN(CCCC(=O)c2ccc(NC(=O)c3ccc(Cl)cc3)cc2)CC1", "values": [
      {"measurement": "inhibition", "setting": "[1]", "value": 3.6, "unit": "%"},
      {"measurement": "inhibition", "setting": "[2]", "value": 3.75, "unit": "%"},
      {"measurement": "inhibition", "setting": "[3]", "value": 4.09, "unit": "%"}
    ]},
    {"molecule": "O=C(Nc1ccccc1N1CCOCC1)c1ncoc1-c1ccccc1C(F)(F)F", "values": [
      {"measurement": "inhibition", "setting": "[1]", "value": 3.99, "unit": "%"},
      {"measurement": "inhibition", "setting": "[2]", "value": 2.36, "unit": "%"},
      {"measurement": "inhibition", "setting": "[3]", "value": 2.48, "unit": "%"}
    ]},
    {"molecule": "COc1cc(CNc2ccc(N3CCCC3)cc2)cc(Cl)c1OC", "values": [
      {"measurement": "inhibition", "setting": "[1]", "value": -2.15, "unit": "%"},
      {"measurement": "inhibition", "setting": "[2]", "value": -4.72, "unit": "%"},
      {"measurement": "inhibition", "setting": "[3]", "value": 1.78, "unit": "%"}
    ]},
    {"molecule": "COc1ccc(-c2ccc(S(=O)(=O)Nc3cc4c(cc3OC(C)C)CCN(C)CC4)cc2)cc1", "values": [
      {"measurement": "inhibition", "setting": "[1]", "value": 1.81, "unit": "%"},
      {"measurement": "inhibition", "setting": "[2]", "value": 2.48, "unit": "%"},
      {"measurement": "inhibition", "setting": "[3]", "value": 1.21, "unit": "%"}
    ]},
    {"molecule": "CCOc1ccc2c(=NN=Cc3cccc(Cl)c3)cc(C)[nH]c2c1", "values": [
      {"measurement": "inhibition", "setting": "[1]", "value": 8.03, "unit": "%"},
      {"measurement": "inhibition", "setting": "[2]", "value": 6.27, "unit": "%"},
      {"measurement": "inhibition", "setting": "[3]", "value": 16, "unit": "%"}
    ]},
    {"molecule": "O=C(Cc1c[nH]cn1)Nc1ccc(-c2cccc(-c3nc4cc(F)ccc4[nH]3)c2)cc1", "values": [
      {"measurement": "inhibition", "setting": "[1]", "value": 1.49, "unit": "%"},
      {"measurement": "inhibition", "setting": "[2]", "value": 4.07, "unit": "%"},
      {"measurement": "inhibition", "setting": "[3]", "value": 2.01, "unit": "%"}
    ]},
    {"molecule": "CN(c1ccc(NC(=O)Nc2cc(C(C)(C)C)on2)cc1)c1ccnc(NCCOC(=O)Nc2cc(C(C)(C)C)on2)n1", "values": [
      {"measurement": "inhibition", "setting": "[1]", "value": 10.6, "unit": "%"},
      {"measurement": "inhibition", "setting": "[2]", "value": 7.48, "unit": "%"},
      {"measurement": "inhibition", "setting": "[3]", "value": 11.5, "unit": "%"}
    ]},
    {"molecule": "NC1CCN(c2nc(NCCc3ccc(O)cc3)nc(NCc3ccccc3-c3ccc(C(F)(F)F)cc3)n2)CC1", "values": [
      {"measurement": "inhibition", "setting": "[1]", "value": 4.18, "unit": "%"},
      {"measurement": "inhibition", "setting": "[2]", "value": 3.01, "unit": "%"},
      {"measurement": "inhibition", "setting": "[3]", "value": 2.19, "unit": "%"}
    ]}
  ]
}
